# Reference: PubChem BioAssay AID540332 (The Scripps Research Institute Molecular Screening Center, 2011)
# Activity calls are given as the source filed them. The rule behind the calls is not given here.
# Tested on: Phorbol Ester
# Assay: selectivity profile across receptors and CYP450s – biochemical, Ricerca HitProfilingScreen, CYP450, set 2, selectivity assay for S1P4 agonist project, profiling panel (AID 540332)
# Settings: at 30 µM; stronger effect = higher value
smiles,measurement,value
COCCN=C1S/C(=C\c2cc(C)n(-c3ccc(F)cc3F)c2C)C(=O)N1C,inhibition,2% (inactive)
